Bioassay records (PubChem BioAssay)
PAFAH1B3 FP inh = blocks human PAF acetylhydrolase 1B catalytic subunit 3. recombinant PAFAH1B3, FP-rhodamine probe, fluorescence polarization. inhibition, % at 3.39 µM. 0.28% of 340,000 active;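 active = inhibition above the screen-wide average of all tested compounds plus 3 SD, cut at about 25% in these data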;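 note: 0% = enzyme with DMSO only and 100% = wells lacking PAFAH1B3 protein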
rCAG RNA binder = r(CAG) repeat RNA binding; TO-PRO-1 dye displacement fluorescence; inhibition, % at 3 µM; 1.3% of 370,000 active; AID 651821;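 active = inhibition above the plate cutoff, the mean of all test compounds on that plate plus 3 SD, cut at about 35% in these data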;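 note: 0% = DMSO alone and 100% = 100 µM mitoxantrone as full dye displacement; higher means more dye released from RNA so lower well fluorescence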
EBNA-1 inh = blocks EBNA-1 binding to DNA | EBNA-1 DNA binding, fluorescence polarization | inhibition, % at 14.8 µM | 0.34% of 300,000 active | AID 1950; in the data active = inhibition above about 28%
PAFAH1B2 inh = PAFAH1B2 (human) inhibition; P68402; recombinant PAFAH1B2, FP-rhodamine activity probe, fluorescence polarization; inhibition, % at 3.39 µM; 1.2% of 340,000 active; AID 492953;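 active = inhibition above the mean of all tested compounds plus 3 SD, cut at about 24% in these data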;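 note: 0% = enzyme with DMSO and 100% = wells lacking PAFAH1B2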
Target sequence (P68402 whole entry, looked up): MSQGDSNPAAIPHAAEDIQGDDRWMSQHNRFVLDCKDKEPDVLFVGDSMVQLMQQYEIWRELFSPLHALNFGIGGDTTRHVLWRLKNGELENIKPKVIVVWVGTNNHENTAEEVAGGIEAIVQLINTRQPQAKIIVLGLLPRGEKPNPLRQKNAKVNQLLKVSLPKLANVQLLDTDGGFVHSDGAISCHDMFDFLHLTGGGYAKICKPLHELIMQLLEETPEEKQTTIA
ZTA counter = blocks Epstein-Barr virus ZTA, an EBNA-1 counter-screen; inhibition, % at 11 µM; AID 2234; P03206; 0.15% of 320,000 active; ZTA-DNA binding, fluorescence polarization; in the data active = inhibition above about 33%
Target sequence (P03206 whole entry, looked up): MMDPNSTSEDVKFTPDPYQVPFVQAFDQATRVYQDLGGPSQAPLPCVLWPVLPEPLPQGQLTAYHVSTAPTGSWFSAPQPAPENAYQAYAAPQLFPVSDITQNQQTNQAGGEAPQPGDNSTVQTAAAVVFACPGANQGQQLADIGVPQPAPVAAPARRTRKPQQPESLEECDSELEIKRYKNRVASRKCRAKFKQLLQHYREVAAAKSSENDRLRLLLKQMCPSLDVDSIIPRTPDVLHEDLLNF
PAFAH2 FP inh = inhibitors of human PAFAH2; recombinant PAFAH2, FP-rhodamine activity probe, fluorescence polarization; AID 492956; inhibition, % at 3.39 µM; 0.99% of 340,000 active;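 active = inhibition above the mean over all tested compounds plus 3 SD, cut at about 30% in these data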;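 note: inhibitors block probe labeling of enzyme so polarization drops; 0% = enzyme with DMSO and 100% = wells lacking PAFAH2 protein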
rCAG bind conf = r(CAG) RNA repeat binding, confirmation; shares compounds with rCAG RNA binder; TO-PRO-1 dye displacement fluorescence; inhibition, % at 3 µM; 70% of 4,300 active;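 active = inhibition above a per-plate cutoff, the mean inhibition of sample wells plus 3 SD, cut at about 35% in these data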;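 note: loss of TO-PRO-1 fluorescence as compound displaces dye from 1x1 AA loop RNA; 0% = DMSO only wells and 100% = 100 µM mitoxantrone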
DNA CAG counter = DNA CAG dye complex inhibition counter-screen; 94% of 4,300 active; inhibition, % at 3 µM; shares compounds with rCAG RNA binder; d(CAG) DNA oligo TO-PRO-1 dye displacement, fluorescence;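 active = inhibition above its plate's cutoff, the mean test-well inhibition plus 3 SD, cut at about 4.8% in these data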;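 note: 0% = DNA dye mix with DMSO and 100% = 100 µM mitoxantrone; hits displace the dye from DNA and so lower well fluorescence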
* hit, by the source's call; . = no result shown. Compounds with a hit are over-represented: about 2.9% of the library has one in this group of screens.

SMILES | PAFAH1B3 FP inh | rCAG RNA binder | EBNA-1 inh | PAFAH1B2 inh | ZTA counter | PAFAH2 FP inh | rCAG bind conf | DNA CAG counter
COc1cccc(C(=O)Nc2cccc(NC(=O)c3ccccc3Cl)c2)c1 | -9.6 | -4.6 | 6.7 | -4.4 | 10.9 | -3.5 | . | .
O=c1oc2ccccc2c(Nc2ccccc2O)c1[N+](=O)[O-] | -1.9 | 3.4 | 6.1 | 4.9 | 11.4 | -10.1 | . | .
COc1ccc(C(=O)Nc2nnc(-c3ccc(F)cc3)s2)c(OC)c1 | -1.8 | 5.4 | . | 2.5 | . | -7.8 | . | .
COC(=O)C[C@@H]1CC[C@@H]2[C@@H](COc3ccc(NC(C)=O)cc3C(=O)N2C)O1 | . | 0.2 | . | . | . | . | . | .
O=C(O)c1cc(Cl)c(Cl)cc1C(=O)N(Cc1ccccc1)Cc1ccccc1 | 7.8 | 37.4* | -4.5 | 14.6 | 5.7 | 11.0 | 45.0* | 11.5*
O=C(Nc1ccccc1C(=O)O)c1cccc(N2C(=O)c3ccccc3C2=O)c1 | -0.8 | 35.0* | 7.1 | 3.0 | -6.8 | -2.4 | 17.6 | 0.7
O=C(N1CCN(c2ccccn2)CC1)N1c2ccccc2Sc2ccccc21 | 5.6 | 2.5 | -0.9 | 2.9 | -2.3 | 6.0 | . | .
Cc1[nH]c2ccc(OC(F)(F)F)cc2c1CCN1C(=O)c2ccc(C(=O)O)cc2C1=O | 6.9 | 47.9* | 1.2 | 7.1 | 13.1 | 4.3 | 44.0* | 13.2*
COc1ccccc1Nc1cc2cc(Br)ccc2c(=O)[nH]1 | 25.4 | 13.8 | -1.2 | 5.7 | 11.9 | 13.4 | . | .
O=C(COc1ccccc1)N(Cc1cccc(F)c1)C1CCS(=O)(=O)C1 (stereo not drawn) | 0.5 | -5.2 | -5.4 | 8.1 | -0.5 | 8.2 | . | .
CCOC(=O)[C@]12CCCC3=C1N(CCC3)C(=O)[C@@H](CC(=O)NCC1CCCCC1)C2 | . | -2.8 | . | . | . | . | . | .
Cc1cccc(NC(=O)COC(=O)C2C3CC4OC(=O)C2C4C3)c1C (stereo not drawn) | -2.0 | 1.8 | -0.5 | 2.9 | -6.3 | 7.1 | . | .
CC(C)(C)NC(=O)C(c1ccccc1F)n1c(=O)c(-c2ccco2)nc2ccccc21 (stereo not drawn) | . | 40.9* | . | . | . | . | 10.7 | 7.8*
O=C(CSc1ccsc1[N+](=O)[O-])Nc1cccc(F)c1 | 9.9 | 35.2* | . | 4.8 | . | 11.0 | 19.2 | 12.3*
COc1ccc(Cc2nnc(NS(=O)(=O)c3ccc(Cl)cc3)s2)cc1OC | 9.7 | 48.6* | -20.8 | -0.4 | 5.6 | -10.1 | 53.1* | 15.7*
C[C@H]1CCCN1c1cccc2c1S(=O)(=O)N1CC[C@H](C1)O2 | . | 1.7 | . | . | . | . | . | .
CCc1nnc(NS(=O)(=O)c2ccc(NC(=O)CCC(=O)O)cc2)s1 | 2.5 | -2.2 | -1.7 | 3.3 | -9.8 | 2.4 | . | .
O=S(=O)(NCCO)c1ccc2c(c1)Cc1cc(S(=O)(=O)NCCO)ccc1-2 | 14.8 | 1.0 | -23.5 | 0.1 | 8.1 | -5.5 | . | .
O=C(COC(=O)c1cc[n+]([O-])cc1)Nc1ccc([N+](=O)[O-])cc1C(F)(F)F | 7.3 | 2.8 | . | -1.2 | . | 4.1 | . | .
CC(C)CN1C(=O)c2ccc(C(=O)Nc3ccccc3C(=O)O)cc2C1=O | 3.7 | 56.5* | -6.7 | 4.4 | -0.5 | 19.6 | 57.4* | 18.0*
CCCNC(=O)c1ccccc1NS(=O)(=O)c1ccc(OC)c(OC)c1 | -4.0 | 1.9 | 7.2 | 3.7 | 17.9 | 2.1 | . | .
Cc1nc2cc(-c3ccsc3-n3c(C)ccc3C)[nH]n2c(=O)c1Cl | 5.5 | 50.6* | -4.0 | 3.0 | -7.9 | 84.2* | 60.5* | 26.4*
CCOC(=O)c1c(-c2ccccc2)csc1N1C(=O)Nc2ccccc2N1O | 4.7 | 49.8* | 0.2 | 5.6 | 2.5 | -1.8 | 38.1* | 8.8*
Cc1nn(-c2ccc(F)cc2)c2nc(N)c(C#N)c(-c3cccs3)c12 | -6.2 | 11.5 | -13.3 | 2.5 | 3.8 | -2.4 | . | .
O=C(O)c1ccccc1NS(=O)(=O)c1ccc(NN=Cc2ccccc2F)c([N+](=O)[O-])c1 | 8.3 | 84.1* | . | 15.4 | . | 7.0 | 92.1* | 71.5*
